Laboratory results taken from PubChem BioAssay.
Several values for one entry are separate records, joined by “and”; a condition that tells them apart may be missing. Identical values can stand only once. Activity calls are given as the source filed them.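 Rule for the calls, unless noted: active = normalized viability below 100% at a tested concentration; inactive = the rest.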

Tests used:
[1] = Wnt pathway potentiators raising nuclear beta-catenin – imaging, WNT3A-conditioned medium, mouse C2C12, NPC library, primary screen (AID 1117326; in the data active = nuclear beta-catenin stimulation mostly above about 4.2%, no sharp cut-off; inactive = mostly below about 10%); conditions: stronger effect = higher value
[2] = growth inhibition of GSK3B-pretreated HCT116 cells – cell-based, CellTiter-Glo, 0.2 to 20 µM (AID 1117336;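 active = compounds lowering colon cancer cell viability after pretreatment blocking the GSK3B kinase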); conditions: HCT116 viability after GSK3B inhibitor, at 20 µM, stronger effect = higher value
[3] = HCT116 colon cancer cell growth inhibition, primary screen, CellTiter-Glo luminescence, NPC library (AID 1117342;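 active = compounds that lower survival of HCT116 colon cancer cells in the luminescence readout, no numeric limit stated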); conditions: at 20 µM (top of the series)
[4] = reduced SW480 viability measured with CellTiter-Glo, NPC library, primary (AID 1117343;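 active = compounds that lower viability of the colon cancer cells in the luminescence readout, with no numeric limit stated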); conditions: CellTiter-Glo luminescence; at 20 µM (top of the series) unless noted
[5] = NPC library primary testing for decreased DLD-1 cell viability via CellTiter-Glo (AID 1117346;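 active = compounds that lower survival of DLD-1 colon cancer cells in the luminescence readout, no cutoff given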); conditions: DLD-1 viability, CellTiter-Glo luminescence; at 20 µM (top of the series)
[6] = viability loss with induced miR-34 in A549 – imaging, A549 dox-inducible miR-34, nuclei and caspase counts, primary screen (AID 1347080;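 active = compounds whose cell count with miR-34 switched on is under 0.7 times the count with it off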); conditions: A549 miR-34 inducible, Hoechst nuclei count, 48 h
[7] = galactose survival enhancers in mitochondrial complex I cybrids – cell-based, galactose medium, ATP luminescence, primary screen (AID 1645843;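 active = z-score of at least 1.8 in each of two replicates, scored against plate mean and spread of sample wells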;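 note: positive z means more ATP and so rescue of galactose-driven cybrid death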); conditions: complex I mutant cybrid cells, 72 h, stronger effect = higher value
[8] = blockers of polyQ-driven CASP3 activation – cell-based (AID 1583); conditions: polyglutamine-induced caspase-3 activation, cell assay; stronger effect = higher value;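 tested at 10 µM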
[9] = compounds altering viability of human ES cells (AID 493140; call rule not given here;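 note: cells exposed to compounds for four days before counting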); conditions: human embryonic stem cell survival screen; stronger effect = higher value
[10] = target: 6-phosphogluconate dehydrogenase, decarboxylating (Homo sapiens) (UniProt P52209); assay: inhibition of human phosphogluconate dehydrogenase – biochemical, recombinant enzyme, NADPH absorbance, primary screen (AID 1159550;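 active = at least 20% inhibition of 6-phosphogluconate dehydrogenase activity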); conditions: recombinant 6PGD, NADPH absorbance 341 nm; at 10 µM; stronger effect = higher value
[11] = modulation of C. elegans fzo-1 (AID 1259413; call rule not given here;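 note: fzo-1 mutant C. elegans worms in liquid wells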); conditions: C. elegans fzo-1 modulator screen, mean read-out; stronger effect = higher value
[12] = EMT-state selective cytotoxicity in co-culture – imaging, PC-3E GFP, TEM4-18 mCherry, primary screen (AID 1345086;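 active = compounds killing one labelled cell type while sparing the other, by normalised counts and ratio limits, not self-fluorescent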;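 for all read-outs here: cells exposed to compound for 72 h before imaging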;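 for red/green cell ratio (normalised): normalised mesenchymal count divided by normalised epithelial count so high means epithelial killing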); conditions: PC-3E GFP / TEM4-18 mCherry co-culture, imaging cell counts, at 1 µM; for red/green cell ratio (normalised): actives lie on both sides, counts scaled to control wells, 1 = unselective
[13] = MELAS cybrid and Rieske KO viability enhancers – cell-based, MELAS cybrids, Rieske KO mouse fibroblasts, CellTiter-Glo, primary screen (AID 1508586;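 active = mean z-score across replicates of 1.96 or higher in either the MELAS or the Rieske mutant cell line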;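 note: z relative to plate mean and SD of compound and empty wells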); conditions: low glucose
[14] = target: NAD(+) hydrolase SARM1 (Homo sapiens) (UniProt Q6SZW1); assay: blocking NAD cleavage by SARM1 SAM-TIR – cell lysate, NAD-Glo luminescence (AID 1508614;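 active = compound whose remaining NAD level is above about 45 nM, limit read from the data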;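 note: higher remaining NAD means stronger inhibition of SARM1 NADase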); conditions: SAM-TIR HEK293T lysate NADase, at 1 µM, stronger effect = higher value
[15] = target: Mitogen-activated protein kinase 7 (Homo sapiens) (UniProt Q13164); assay: Gal4-ERK5 driven luciferase induction – cell-based, HTS, primary screen (AID 1508626;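 active = luciferase signal above three times the same-plate solvent-only control wells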;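 note: luciferase driven by Gal4-ERK5 fusion binding five Gal4 sites before minimal TATA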); conditions: HeLa Gal4-ERK5 transactivation, 18 h, at 5 µM, stronger effect = higher value
[16] = stimulators of insulin release from INS-1E, primary screen, cell-based, 5 mM glucose, NPC library (AID 1117329;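 active = compound raises insulin release from rat beta cells at 5 mM glucose, no numeric limit stated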); conditions: rat INS-1E insulin secretion, at 10 µM, stronger effect = higher value
[17] = inhibition of endothelial tube formation, primary screen, imaging, VEGF stimulated, CD31 staining, tube area, NPC library (AID 1117340;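 active = compound that reduces growth-factor-driven endothelial tube area in a mixed cell culture, no cutoff stated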); conditions: VEGF-stimulated ADSC/ECFC co-culture, at 10 µM, stronger effect = higher value
[18] = GLP1 release stimulators, primary, NCI-H716, NPC library (AID 1117341;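 active = compound raises GLP1 secretion from the human gut endocrine cells, with no numeric limit stated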); conditions: NCI-H716 cells, at 10 µM, stronger effect = higher value
[19] = drug combination growth inhibition, ovarian cancer – cell-based, oncology-focused library, rucaparib conditional, profiling panel (AID 1508598); conditions: patient-derived ovarian cancer cells, CellTiter-Glo viability, 144 h, stronger effect = lower value
[20] = P. berghei load reduction in hepatocytes – cell-based, HepG2, luciferase luminescence, HepG2 viability, primary screen (AID 624349; in the data active = parasite load remaining mostly below about 12%, no sharp cut-off; inactive = mostly above about 10%;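 note: 100% = mean of DMSO negative control wells on the same plate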); conditions: P. berghei liver stage in HepG2, luciferase luminescence, concentration not given here; parasite load remaining: stronger effect = lower value; viability: measured here: HepG2 viability without parasites
[21] = stronger effect = lower value, cell number ratio, induced over uninduced
[22] = measured here: relative caspase fold change +Dox/-Dox
[23] = measured here: total cells with miR-34 induction, stronger effect = lower value
[24] = measured here: total cells without miR-34 induction
[25] = measured here: epithelial PC-3E GFP cell survival
[26] = measured here: mesenchymal TEM4-18 mCherry cell survival
[27] = MELAS cybrid survival, CellTiter-Glo 48 h, stronger effect = higher value
[28] = Rieske KO mouse fibroblast survival, CellTiter-Glo 72 h

6-phosphogluconate dehydrogenase, decarboxylating (Homo sapiens), sequence (P52209 whole entry, looked up): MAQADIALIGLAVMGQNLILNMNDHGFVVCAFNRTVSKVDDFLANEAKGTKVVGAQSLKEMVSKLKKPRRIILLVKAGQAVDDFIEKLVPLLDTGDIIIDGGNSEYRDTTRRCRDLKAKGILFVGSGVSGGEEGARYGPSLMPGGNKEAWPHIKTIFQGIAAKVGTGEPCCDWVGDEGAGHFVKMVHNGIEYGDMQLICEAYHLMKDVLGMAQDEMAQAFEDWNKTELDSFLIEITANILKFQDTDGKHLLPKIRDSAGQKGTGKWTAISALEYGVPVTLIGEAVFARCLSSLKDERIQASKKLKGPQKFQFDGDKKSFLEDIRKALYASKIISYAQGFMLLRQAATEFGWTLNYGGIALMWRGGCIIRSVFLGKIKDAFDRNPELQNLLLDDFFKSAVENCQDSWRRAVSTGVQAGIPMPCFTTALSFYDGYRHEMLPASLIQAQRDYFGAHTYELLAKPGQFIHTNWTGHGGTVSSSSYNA
NAD(+) hydrolase SARM1 (Homo sapiens), sequence (Q6SZW1 whole entry, looked up, the tested form may be a part): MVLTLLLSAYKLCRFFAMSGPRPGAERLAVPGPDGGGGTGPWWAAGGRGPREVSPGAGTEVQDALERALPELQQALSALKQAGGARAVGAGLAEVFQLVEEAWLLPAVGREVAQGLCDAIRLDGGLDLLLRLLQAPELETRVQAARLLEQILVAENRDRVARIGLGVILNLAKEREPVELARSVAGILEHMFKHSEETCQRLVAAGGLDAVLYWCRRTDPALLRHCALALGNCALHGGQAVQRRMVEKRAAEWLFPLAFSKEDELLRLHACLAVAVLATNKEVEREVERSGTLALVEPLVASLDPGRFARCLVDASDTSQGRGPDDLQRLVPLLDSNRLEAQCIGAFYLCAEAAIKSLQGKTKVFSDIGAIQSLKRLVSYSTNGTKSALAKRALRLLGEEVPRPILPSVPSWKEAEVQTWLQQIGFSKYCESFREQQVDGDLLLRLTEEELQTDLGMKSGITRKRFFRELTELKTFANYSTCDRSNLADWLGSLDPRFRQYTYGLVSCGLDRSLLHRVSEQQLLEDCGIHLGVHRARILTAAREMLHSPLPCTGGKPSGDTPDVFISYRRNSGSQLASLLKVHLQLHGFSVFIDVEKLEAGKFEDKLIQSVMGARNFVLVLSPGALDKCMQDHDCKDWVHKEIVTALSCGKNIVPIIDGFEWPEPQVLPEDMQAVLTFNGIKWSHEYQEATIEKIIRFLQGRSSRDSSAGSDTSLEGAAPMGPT
Mitogen-activated protein kinase 7 (Homo sapiens), sequence (Q13164 whole entry, looked up, the tested form may be a part): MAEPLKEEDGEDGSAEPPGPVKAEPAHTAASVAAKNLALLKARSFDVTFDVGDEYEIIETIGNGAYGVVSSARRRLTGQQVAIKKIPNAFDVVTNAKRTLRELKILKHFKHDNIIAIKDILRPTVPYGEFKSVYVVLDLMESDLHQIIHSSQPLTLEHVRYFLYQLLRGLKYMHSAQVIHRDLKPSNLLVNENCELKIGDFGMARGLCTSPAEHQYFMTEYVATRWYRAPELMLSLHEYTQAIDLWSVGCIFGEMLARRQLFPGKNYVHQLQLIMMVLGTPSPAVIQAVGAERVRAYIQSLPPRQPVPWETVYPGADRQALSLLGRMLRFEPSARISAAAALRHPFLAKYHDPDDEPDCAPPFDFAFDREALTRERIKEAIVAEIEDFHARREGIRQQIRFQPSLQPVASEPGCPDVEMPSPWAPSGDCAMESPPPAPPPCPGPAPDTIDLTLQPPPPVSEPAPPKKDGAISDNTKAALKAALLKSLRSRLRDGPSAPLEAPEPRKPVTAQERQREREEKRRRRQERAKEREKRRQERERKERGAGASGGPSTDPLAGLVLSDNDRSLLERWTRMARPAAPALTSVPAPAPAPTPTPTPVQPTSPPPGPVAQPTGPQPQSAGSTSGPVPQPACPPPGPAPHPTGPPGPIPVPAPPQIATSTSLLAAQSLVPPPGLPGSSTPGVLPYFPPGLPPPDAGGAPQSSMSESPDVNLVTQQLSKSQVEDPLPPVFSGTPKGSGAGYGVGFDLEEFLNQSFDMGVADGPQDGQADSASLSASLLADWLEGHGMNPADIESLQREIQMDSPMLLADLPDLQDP

CCN(CC)CCOc1ccc(Cc2ccccc2)cc1
8600: cell count [6, 24]
inactive: nuclear beta-catenin stimulation ([1]; at 10 µM) 2.1% | fold change [6, 21] 0.97 | z-score [7] -0.96
active: viability decrease [2] 67.3% | inhibition of viability [3] 67.4% | viability decrease (inhibition) [4] 83.4% | viability decrease (inhibition) [5] 55.9%
14.6%: nuclear beta-catenin stimulation ([1]; stimulation, at 2 µM)
0.737: fold change [6, 22]
8340: cell count [6, 23]

N=c1nc(N2CCCCC2)cc(N)n1O
1.08: normalised cell number [12, 25]
inactive: survival [9] 23.2 | nuclear beta-catenin stimulation ([1]; at 10 µM) 0.1% | viability decrease [2] 3.1% | inhibition of viability [3] 10.8% | viability decrease (inhibition) [4] -3.9% | viability decrease (inhibition) [5] 7.1% | inhibition [10] 0.805% | mean signal [11] 252 | red/green cell ratio (normalised) [12] 1.27 | z-score [13, 27] -0.417 and -0.443 | remaining NAD [14] 10 nM | luciferase signal [15] 44 AU
20.6%: inhibition [8]
0.0783 and -0.248: z-score [13, 28]
1.37: normalised cell number [12, 26]
8.6%: nuclear beta-catenin stimulation ([1]; stimulation, at 2 µM)

CC(C)(C)NCC(O)c1ccc(O)c(CO)c1 (configuration not stated)
-4.84%: inhibition [8]
inactive: survival [9] 26.5 | insulin secretion stimulation [16] 1.1% | viability decrease [2] -1.7% | tube area decrease [17] -7.8% | GLP1 secretion stimulation [18] -1.8% | viability decrease (inhibition) [4] -5.2% | viability decrease (inhibition) [5] -10% | inhibition [10] 0.167% | mean signal [11] 230 | red/green cell ratio (normalised) [12] 0.85 | z-score [13, 27] 0.679 and -0.995 | remaining NAD [14] 10 nM | luciferase signal [15] 32 AU | z-score [7] 0.105 and 0.825 and 0.82
1: normalised cell number [12, 26]
1.18: normalised cell number [12, 25]
active: inhibition of viability [3] -1.7%
0.164 and -0.427: z-score [13, 28]

CCCC(CCC)C(=O)O
1.15: normalised cell number [12, 26]
inactive: nuclear beta-catenin stimulation ([1]; at 10 µM) -1.5% | viability decrease [2] 4.6% | inhibition of viability [3] 20.8% | viability decrease (inhibition) [4] -4.3% | viability decrease (inhibition) [5] 13.5% | inhibition [10] 13.2% | mean signal [11] 274 | red/green cell ratio (normalised) [12] 1.21 | viability ([19]; at 0.000305 µM, OCI-C5x cells, with rucaparib 10 µM, 100% = cells with rucaparib alone) 125% | viability ([19]; at 0.000305 µM, OCI-C5x cells, without rucaparib) 105% | viability ([19]; at 0.000305 µM, OCI-P5x cells, with rucaparib 20 µM, 100% = cells with rucaparib alone) 129% | viability ([19]; at 0.000305 µM, OCI-P5x cells, without rucaparib) 126% | viability ([19]; at 0.00122 µM, OCI-C5x cells, with rucaparib 10 µM, 100% = cells with rucaparib alone) 125% | viability ([19]; at 0.00122 µM, OCI-C5x cells, without rucaparib) 128% | viability ([19]; at 0.00122 µM, OCI-P5x cells, with rucaparib 20 µM, 100% = cells with rucaparib alone) 124% | viability ([19]; at 0.00122 µM, OCI-P5x cells, without rucaparib) 121% | viability ([19]; at 0.00488 µM, OCI-C5x cells, with rucaparib 10 µM, 100% = cells with rucaparib alone) 113% | viability ([19]; at 0.00488 µM, OCI-C5x cells, without rucaparib) 115% | viability ([19]; at 0.00488 µM, OCI-P5x cells, with rucaparib 20 µM, 100% = cells with rucaparib alone) 122% | viability ([19]; at 0.00488 µM, OCI-P5x cells, without rucaparib) 127% | viability ([19]; at 0.0195 µM, OCI-C5x cells, with rucaparib 10 µM, 100% = cells with rucaparib alone) 119% | viability ([19]; at 0.0195 µM, OCI-C5x cells, without rucaparib) 117% | viability ([19]; at 0.0195 µM, OCI-P5x cells, with rucaparib 20 µM, 100% = cells with rucaparib alone) 123% | viability ([19]; at 0.0195 µM, OCI-P5x cells, without rucaparib) 123% | viability ([19]; at 0.0781 µM, OCI-C5x cells, with rucaparib 10 µM, 100% = cells with rucaparib alone) 111% | viability ([19]; at 0.0781 µM, OCI-C5x cells, without rucaparib) 118% | viability ([19]; at 0.0781 µM, OCI-P5x cells, with rucaparib 20 µM, 100% = cells with rucaparib alone) 121% | viability ([19]; at 0.0781 µM, OCI-P5x cells, without rucaparib) 124% | viability ([19]; at 0.313 µM, OCI-C5x cells, with rucaparib 10 µM, 100% = cells with rucaparib alone) 116% | viability ([19]; at 0.313 µM, OCI-C5x cells, without rucaparib) 115% | viability ([19]; at 0.313 µM, OCI-P5x cells, with rucaparib 20 µM, 100% = cells with rucaparib alone) 118% | viability ([19]; at 0.313 µM, OCI-P5x cells, without rucaparib) 122% | viability ([19]; at 1.25 µM, OCI-C5x cells, with rucaparib 10 µM, 100% = cells with rucaparib alone) 119% | viability ([19]; at 1.25 µM, OCI-C5x cells, without rucaparib) 112% | viability ([19]; at 1.25 µM, OCI-P5x cells, with rucaparib 20 µM, 100% = cells with rucaparib alone) 112% | viability ([19]; at 1.25 µM, OCI-P5x cells, without rucaparib) 128% | viability ([19]; at 5 µM, OCI-C5x cells, with rucaparib 10 µM, 100% = cells with rucaparib alone) 115% | viability ([19]; at 5 µM, OCI-C5x cells, without rucaparib) 116% | viability ([19]; at 5 µM, OCI-P5x cells, with rucaparib 20 µM, 100% = cells with rucaparib alone) 122% | viability ([19]; at 5 µM, OCI-P5x cells, without rucaparib) 112% | remaining NAD [14] 10 nM | luciferase signal [15] 132 AU | z-score [7] 0.57 and 0.76 and 0.71
8.9%: nuclear beta-catenin stimulation ([1]; stimulation, at 2 µM)
0.95: normalised cell number [12, 25]
28.5%: inhibition [8]

CC(C)CCCCCOC(=O)COc1ccc(Cl)cc1Cl
inactive: inhibition [10] -8.81%

CS(C)(=O)=O
inactive: inhibition [10] 0.728%

C[C@@H](O[C@H]1OCCN(Cc2n[nH]c(=O)[nH]2)[C@H]1c1ccc(F)cc1)c1cc(C(F)(F)F)cc(C(F)(F)F)c1
0.822 and 0.307 (inactive): z-score [13, 27]
67.5%: viability [20]
9430: cell count [6, 24]
1.18: fold change [6, 22]
9050: cell count [6, 23]
active: viability decrease [2] 99% | tube area decrease [17] 108% | inhibition of viability [3] 97.5% | viability decrease (inhibition) [4] 102% | viability decrease (inhibition) [5] 100%
2.09 and 0.201: z-score [13, 28]
inactive: parasite load remaining [20] 26.3% | insulin secretion stimulation [16] 1.6% | GLP1 secretion stimulation [18] -2.9% | fold change [6, 21] 0.959 | z-score [7] -0.16

Cc1cc(=O)c2c(O)c3c(cc2o1)OC(C)(C)CC3
inactive: inhibition [10] 3.81%

NC[C@@H]1OC(O[C@@H]2[C@@H](O)[C@H](O[C@H]3[C@@H](O)[C@H](N)C[C@H](N)[C@H]3O[C@H]3O[C@H](CN)[C@H](O)[C@H](O)[C@H]3N)O[C@@H]2CO)[C@H](N)[C@@H](O)[C@H]1O (some centres not stated)
inactive: inhibition [10] -6.73%

C=C[C@@H](C1=CC(=O)C(OC)=CC1=O)c1ccccc1
inactive: inhibition [10] -0.743%

COC(=O)C1OC(=O)C2OC23C1(C)CCC1C2(C)CCC(=O)C(C)(C)C2CC(OC(C)=O)C13C (configuration not stated)
inactive: inhibition [10] -6.02%

CC(=O)Oc1ccc(/C=C2\N=C(c3ccccc3)OC2=O)cc1
inactive: inhibition [10] 0.187%
